Out of some 63,000 compounds screened, about 1,100 (1.7%) were called active. The sample holds actives, similar compounds and a random draw of the others, so the mix is not that of the screen. Results with a measured potency or affinity are listed apart. Unmarked numbers belong to inactive results. Cut-off read from the data, not from the text of the source: active = cytotoxicity above about 50%; inactive = the rest.

The test can be described thus: cytotoxicity in HPDE-C7 cells, cell-based, fluorescence, HTS (AID 430).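 Note: cells exposed to compound for 48 hours before viability readout; 0% = vehicle and 100% = reference cytotoxic drug.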 Conditions: HPDE-C7 pancreatic duct cells viability, at 10 µM, active compounds read high.
Regarding `COC(=O)c1ccc(Oc2c(C)oc3c(CN4CCN(C)CC4)c(O)ccc3c2=O)cc1`, the cytotoxicity was -9.6%. Under `COc1cccc(C2CC(=O)Nc3cc4c(cc32)OCCO4)c1OC(C)C` (stereo unspecified) stands 27.3%; under `COC(=O)c1c(-c2cccs2)csc1NC(=O)CN1CCOCC1`, -10.4%. Under `O=C(Nc1nc(-c2cccs2)cs1)c1ccc(S(=O)(=O)N2CCCC2)cc1` stands 6.2%. Under `COc1cccc(-c2nc(-c3ccc(NC(=O)c4cccnc4)cc3)no2)c1` stands 70.7% (active).

`Cc1ccc(C)c(NC(=O)c2nnn(Cc3ccccc3C)c2N)c1`: the cytotoxicity is 1.7%. As to `CCOc1ccc2[nH]c(=O)c(CN(Cc3cccs3)Cc3nnnn3C(C)(C)C)cc2c1`, the cytotoxicity is 31.8%. On to `CC1=C(C(=O)OC2CCCCC2)C(c2ccc(C)o2)C2=C(CCCC2=O)N1` (stereo unspecified), for which the cytotoxicity is -7%.

As to `CCOc1ccc(-c2noc(-c3cccnc3)n2)cc1OC`, the cytotoxicity was 0.1%.

With `CCCC(c1nnnn1Cc1ccc(F)cc1)N1CCN(C2CCCCC2)CC1` (stereo unspecified), the cytotoxicity is 10.8%. Under `NC(=O)COC(=O)c1ccc(S(=O)(=O)N2CCCCCC2)cc1` stands 10.2%; under `Cc1nc2ccc(F)cc2cc1C(=O)NCC1CCCO1` (stereo unspecified), 14.8%. Under `Cn1c(N2CCCCC2)nc2c1c(=O)n(Cc1cccc(Br)c1)c(=O)n2C` stands -15.8%; under `COc1ccc(CCNc2nc(-c3sc(N)nc3C)cs2)cc1OC`, 16%; under `Cn1cccc1Cc1nnc(SCC(=O)Nc2ccc(F)cc2)n1-c1ccc(F)cc1`, -3.8%. Under `CC(=O)Nc1sc(N)nc1-c1ccccc1` stands 3.9%; under `O=C(Nc1ccc2c(c1)OCO2)C1CC(c2ccccc2Cl)=NO1` (stereo unspecified), 5.2%.

Regarding `Cc1ccc(NC(=O)Cn2c(C)cc(C)c(C#N)c2=O)c(Cl)c1`, the cytotoxicity is -6.5%. Under `O=C(CSc1nc2ccccc2c(=O)n1CCC(=O)N1CCCCC1)NCc1ccccc1` stands -24.2%.

On to `C=CCc1cccc(/C=N/c2ncn[nH]2)c1O`, for which the cytotoxicity is 4.1%. In the case of `Cc1ccc(C2NC(=O)c3ccccc3N2)s1` (stereo unspecified), the cytotoxicity is 55.9% (active). As for `Cc1cccc(OCCC(=O)Nc2ccc(S(=O)(=O)N3CCCC3)cc2)c1`, the cytotoxicity is -7%.

Take `COc1cccc(NC2=NC3(CCCCC3)N=C(N)N2)c1`: the cytotoxicity was 3.1%. Under `CCOC(=O)c1sc(NC(=O)c2ccco2)nc1-c1ccccc1` stands -8.2%.

As for `CCc1cccc(Nc2cc(C)nc3ncnn23)c1`, the cytotoxicity was -0.8%. Under `CCCCCn1c(CN2CCN(Cc3ccccc3)CC2)nc2c1c(=O)[nH]c(=O)n2C` stands 0%; under `CCOC(=O)CSc1nnc2n(Cc3ccccc3)c(=O)c3c4c(sc3n12)CCC4`, 22.6%.

Turning to `C=CCN(CC=C)c1nc2ccccc2nc1C(C#N)C(=O)OCCOC` (stereo unspecified), the cytotoxicity is 1.9%.

Regarding `O=C(Cn1cnnn1)Nc1ccccc1Cc1ccccc1`, the cytotoxicity was -2.5%.

Take `CC1CCCN(c2ncnc3c2cnn3-c2ccccc2)C1` (stereo unspecified): the cytotoxicity was -9.4%.

For `CN(C)/C=C1\N=C(c2ccc3c(c2)OCO3)OC1=O`, the cytotoxicity is -1.7%. Under `NS(=O)(=O)c1ccc(NC(=O)CSC2CCCCC2)cc1` stands -4.6%; under `COc1ccc(-c2n[nH]c(C)c2-c2cnn(-c3ccccc3)c2)c(O)c1`, 36.4%; under `CCN(C(=O)c1coc(=O)c2ccccc12)c1cc(OC)ccc1OC`, -6.4%. Take `CCS(=O)(=O)C(=C(Nc1ccc(OC)cc1)Nc1ccc(OC)cc1)S(=O)(=O)CC`: the cytotoxicity was -21.8%. Under `O=C(COC(=O)c1ccccc1NC(=O)c1ccco1)Nc1ccc2c(c1)OCO2` stands -13.5%.

In the case of `Cc1nn(-c2ccccc2)c(OC(=O)c2cccs2)c1S(=O)(=O)c1ccccc1`, the cytotoxicity was -5.8%. Under `CCCCS(=O)(=O)NC1=NCN(CCO)CN1` stands -7.4%; under `CC1(C)Cc2c(sc3nc(SCC(=O)NCc4ccco4)n(-c4ccccc4)c(=O)c23)CS1`, 3.1%. Under `CC(C)(C)NS(=O)(=O)c1ccc2nc(NC(=O)Cc3cccs3)sc2c1` stands 68.7% (active). Under `Cc1ncoc1C(=O)Nc1ccc(Oc2ccccc2)cc1` stands -20.9%; under `CCOC(=O)c1sc(NC(=O)CSc2n[nH]c(-c3ccccc3)n2)c(C#N)c1C`, 4.4%. For `CN(CC(=O)Nc1ccc(C#N)cc1)Cc1ccc(Cl)cc1`, the cytotoxicity is 6.1%. Under `CCOC(=O)c1cc(-c2ccncc2)nc2c1c(C)nn2C` stands 4%; under `CCOc1ccc2[nH]c(=O)c(CN(Cc3cccs3)Cc3nnnn3C(C)(C)CC)cc2c1`, 12.9%. On to `CN1CC2=Cc3ccccc3OC23Oc2ccccc2C=C3C1`, for which the cytotoxicity is 58.3% (active). As for `Cc1cc(C)c(C#N)c(SCC(=O)CC(=O)OC(C)C)n1`, the cytotoxicity was 34.5%. Under `Nn1c(-c2cccs2)nc2sc3c(c2c1=O)CCCC3` stands -1.4%. As for `O=C(Nc1ccc(C(F)(F)F)cc1Cl)c1ccc(Cn2cc(Br)cn2)o1`, the cytotoxicity was 63.2% (active). As to `FC(F)(F)c1cc(-c2ccco2)nc(-n2nnc3ccccc32)n1`, the cytotoxicity was 5.9%.

Regarding `CN1CCN(c2ccccc2NC(=O)Cc2cn(C)c3ccccc23)CC1`, the cytotoxicity is -5.4%.

Regarding `O=C(Cn1c(=O)[nH]c2ccsc2c1=O)N1CCN(c2ccc(F)cc2)CC1`, the cytotoxicity was 9.5%. For the compound `CCN(c1cccc(C(F)(F)F)c1)S(=O)(=O)c1ccc2c(c1)CCN2C(C)=O`, the cytotoxicity is 59.5% (active).

`CCOC(=O)c1sc(NC(=O)c2cccs2)cc1C`: the cytotoxicity is -16.1%. Under `CCOc1ccc(N=C(NC#N)SC)cc1` stands -2.8%; under `COc1cccc(CN(Cc2cccnc2)S(=O)(=O)c2ccc(-n3cnnn3)c(C)c2)c1OC`, -18%.

As to `CC(C)N1C(=O)CCC1C(=O)N1CCN(c2ccccn2)CC1` (stereo unspecified), the cytotoxicity is 9.8%. Under `Cc1cc(N2C(=O)C(=O)/C(=C(/O)c3ccccc3)C2c2cccc(Br)c2)no1` (stereo unspecified) stands 3.2%. Under `CCOC(=O)c1cn2c3c(c(F)c(F)c(F)c3c1=O)SC(N1CCCC1)=N2` stands 62.5% (active); under `COc1ccccc1-n1c(SCC(=O)NC(C)(C)C)nnc1-c1ccco1`, 3.2%.

For the compound `Cc1c(C(=O)OC2CCCCC2)[nH]c2c1C(=O)CC(C)(C)C2`, the cytotoxicity is -3.5%.

(Values after PubChem BioAssay AID430 (Sanford-Burnham Center for Chemical Genomics, 2006).)
